Screens as filed in PubChem.
D2 PAM-1 – Beta-Arrestin HTS for Positive Allosteric Modulators of the Human D2 Dopamine Receptor: Potentiators; D(2) dopamine receptor (Homo sapiens), P14416; DiscoveRx D2 beta-arrestin cells, luminescence, 90 min; 100% = 57 uM dopamine signal; potentiation, % (concentration not given with the values); 360,000 tested, 0.23% active; AID 624464, 2012; in the data active = potentiation above about 50%; inconclusive = mostly about 30% to 49%
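PathHunter D2 cells, attached overnight at 37 deg C, received compound in DMSO plus dopamine at EC20 (50 nM final) for 90 min at 37 deg C. Beta-arrestin recruitment was read as luminescence after 1 h with detection reagent at ambient temperature.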
D2 antagonist – HTS Assay for Allosteric Antagonists of the Human D2 Dopamine Receptor: Primary Screen for Antagonists | 340,000 tested, 2% active | AID 485344, 2010 | inhibition, % at 10 µM | HEK293 TREx D2 cells, calcium flux, dopamine EC80; in the data active = inhibition above about 30%; inactive = below that, where a call was filed; note: 0% is about no effect
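Cells plated overnight at 30 C with tetracycline; no-wash calcium dye, 30–90 min RT; 10 s baseline; compound pinned; 180 s read; EC80 dopamine added; another 180 s read.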
D2 PAM-2 – HTS Assay for Positive Allosteric Modulators of the Human D2 Dopamine Receptor: Primary Screen for Potentiators. D(2) dopamine receptor (Homo sapiens), P14416. HEK293 T-REx D2, calcium flux, EC20 dopamine potentiation. potentiation, % at 10 µM. 340,000 tested, 0.34% active. AID 485347, 2010;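 active = potentiation over 3 SD above the plate norm, cut at about 30% in these data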; note: 0% is about no effect
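Using a no-wash calcium dye in inducible, force-coupled HEK293 Trex cells expressing D2, we tracked fluorescence each second for 180 s after compound, then for 180 s after EC20 dopamine to detect augmented signalling.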
D2 ag-1 – Beta-Arrestin HTS for Positive Allosteric Modulators of the Human D2 Dopamine Receptor: Agonists | activation, % (test concentration not listed) | DiscoveRx PathHunter D2 beta-arrestin, luminescence, 90 min; 100% = 57 uM dopamine signal | D(2) dopamine receptor (Homo sapiens), P14416 | AID 624465, 2012 | 360,000 tested, 0.084% active; in the data active = activation above about 40%; inconclusive = between about 15% and that limit
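Agonist mode: compounds alone added to overnight-plated D2 PathHunter cells for 90 min at 37 C, with 57 uM final dopamine (EC100) defining full response. Beta-arrestin recruitment detected by chemiluminescent reagent, read after 1 h at ambient temperature.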
D2 ag-2 – HTS Assay for Allosteric Agonists of the Human D2 Dopamine Receptor: Primary Screen for Agonists; D(2) dopamine receptor (Homo sapiens), P14416; HEK293 T-REx D2 cells, calcium flux agonist mode; activation, % at 2 µM; 340,000 tested, 0.53% active; AID 485358, 2010;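 active = activation over 3 SD above normal in the single-dose calcium agonist read, cut at about 30% in these data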; note: 0% is about no effect
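Tetracycline-induced HEK293 T-REx cells with force-coupled D2 receptor, plated overnight at 30 C, loaded with no-wash calcium dye. After a 10 s baseline, compound was pin-added and calcium flux read kinetically for 180 s; calcium rises flagged agonists.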
D3 arrestin ag – qHTS of D3 Dopamine Receptor Agonist: D3 Dopamine Receptor B-arrestin Agonist Confirmatory Assay; Potency, µM (titrated, usually from 76.9 µM), for inactives: at the top dose activation, hits mostly activators; shares compounds with D2 ag-2; 2,300 tested, 4% active; DiscoveRx D3 beta-arrestin cells, luminescence, 90 min;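 note: potency is the fitted concentration of half-maximal effect; 100% = dopamine control response; nearly all actives have a fitted effect of over 70% in size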
Target sequence (P35462 whole entry, looked up): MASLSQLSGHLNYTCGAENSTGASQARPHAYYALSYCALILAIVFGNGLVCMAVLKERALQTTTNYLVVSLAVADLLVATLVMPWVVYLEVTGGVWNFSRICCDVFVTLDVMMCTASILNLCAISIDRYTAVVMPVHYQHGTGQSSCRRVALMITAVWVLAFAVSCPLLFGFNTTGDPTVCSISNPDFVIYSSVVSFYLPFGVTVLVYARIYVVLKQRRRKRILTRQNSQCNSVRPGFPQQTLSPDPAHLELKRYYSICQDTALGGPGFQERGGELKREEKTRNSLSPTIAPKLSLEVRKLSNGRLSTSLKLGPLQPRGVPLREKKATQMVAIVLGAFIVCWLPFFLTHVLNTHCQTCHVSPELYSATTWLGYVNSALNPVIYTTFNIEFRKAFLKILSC
D2 ag-3 – qHTS of D3 Dopamine Receptor Agonist: D2 Dopamine Receptor B-arrestin Agonist Counterscreen; DiscoveRx PathHunter D2 beta-arrestin, luminescence, 90 min; response scale: percent relative to full dopamine signal; AID 720507, 2013; Potency, µM (top dose mostly 76.9 µM), for inactives: top-dose activation, hits mostly activators; shares compounds with D2 ag-2; 2,300 tested, 5.9% active; note: potency is the fitted concentration of half-maximal effect; % of control where 0% means no effect; nearly all actives have a fitted effect of over 70% in size
An asterisk follows results filed as active. Only some compounds are listed: those with a hit (about 2.4% of all), similar ones and a draw of the others. Unless noted, calls come from the whole dose curve; as a rule, active = well fitted activation curve with a large enough effect; inconclusive = small, poorly fitted or top-dose-only effect; inactive = flat fitted curve, though single readings scatter.

What do the screens show for `CCOc1ncccc1C(=O)N1CCCSC1=Nc1ccc(C(C)=O)cc1`?
D2 PAM-1: -3; D2 antagonist: -2; D2 PAM-2: 5; D2 ag-1: -7; D2 ag-2: -2

Results for O=C(c1ccc(N2CCOCC2)c([N+](=O)[O-])c1)N1CCN(Cc2ccccc2)CC1 ?
D2 PAM-1: -6; D2 antagonist: -1; D2 PAM-2: -20; D2 ag-1: 3; D2 ag-2: 60*; D3 arrestin ag: -2%; D2 ag-3: 4%

What do the screens show for `CCOC(=O)N1CCN(CC(O)COc2ccc(C)c(C)c2)CC1` (stereo not drawn)?
D2 PAM-1: -7; D2 antagonist: 3; D2 PAM-2: -6; D2 ag-1: 0; D2 ag-2: 0

What do the screens show for `COc1ccc([C@H]2CC(=O)C=C(c3ccccc3Oc3ccccc3)C2)cc1`?
D2 PAM-1: -5; D2 antagonist: 7; D2 PAM-2: -12; D2 ag-1: -5; D2 ag-2: 0; D3 arrestin ag: -13%; D2 ag-3: 3%

What do the screens show for `Cn1c(=O)c2c(nc(NCc3ccccc3)n2Cc2ccccc2)n(C)c1=O`?
D2 PAM-2: 15

How did c1ccc2c(C3CCO3)cccc2c1 (stereo not drawn) do in these assays?
D2 PAM-1: -6; D2 ag-1: -2; D3 arrestin ag: 0%; D2 ag-3: -3%

What do the screens show for `CCOCc1cc(CN2CCC(CCC(=O)NC3CC3)CC2)ccc1OC`?
D2 PAM-1: -4; D2 antagonist: -6; D2 PAM-2: -6; D2 ag-1: -3; D2 ag-2: 0

How did COC(=O)c1ccc(OCC(O)CN2CCN(CC(O)COc3ccc(C(=O)OC)cc3)CC2)cc1 (stereo not drawn) do in these assays?
D2 PAM-1: -4; D2 antagonist: 4; D2 PAM-2: 10; D2 ag-1: -2; D2 ag-2: 0

Results for Cc1ccccc1NC(=O)NCCCN1CCN(c2ccccc2F)CC1 ?
D2 PAM-2: -23

What do the screens show for `COc1ccc(OC)c(NC(=O)COC(=O)c2ccc(S(=O)(=O)N3CCCCC3)cc2)c1`?
D2 PAM-1: -9; D2 ag-1: 0

How did Cc1cccc2sc(NC(=O)CSCc3ccccc3)nc12 do in these assays?
D2 PAM-1: -17; D2 antagonist: -13; D2 PAM-2: -23; D2 ag-1: -3; D2 ag-2: 44*; D3 arrestin ag: -4%; D2 ag-3: 5%

How did O=c1c2cnn(-c3ccccc3)c2ncn1CCc1ccccc1 do in these assays?
D2 PAM-1: 9; D2 antagonist: 6; D2 PAM-2: -19; D2 ag-1: 0; D2 ag-2: 65*; D3 arrestin ag: -3%; D2 ag-3: -2%

How did COc1ccc(C2=NN(C(=O)CSc3ncccn3)C(c3ccc(C)cc3)C2)cc1 (stereo not drawn) do in these assays?
D2 PAM-1: -24; D2 antagonist: -18; D2 PAM-2: 10; D2 ag-1: -2; D2 ag-2: -1

How did C[C@@H]1CN([C@H](C)CO)C(=O)c2cc(C3=CCCCC3)cnc2O[C@@H]1CN(C)Cc1ccccc1C(=O)O do in these assays?
D2 PAM-1: 2; D2 ag-1: -2

What do the screens show for `Cc1ccc(CCNC(c2ccc(F)cc2)c2nnc(-c3ccccc3Cl)o2)cc1` (stereo not drawn)?
D2 ag-2: 1

How did O=C(CSc1ncccn1)Nc1cccc2ccccc12 do in these assays?
D2 PAM-1: 2; D2 antagonist: 19; D2 PAM-2: 12; D2 ag-1: -1; D2 ag-2: 0; D3 arrestin ag: -2%; D2 ag-3: -3%

How did Cc1noc(C)c1C(=O)N1CCN(c2ccccc2O)CC1 do in these assays?
D2 PAM-1: -20; D2 antagonist: -6; D2 PAM-2: -1; D2 ag-1: -6; D2 ag-2: 0; D3 arrestin ag: 7%; D2 ag-3: -1%

Results for CC(C)(C)NC(=O)C(c1ccncc1)N(Cc1cccs1)C(=O)c1csnn1 (stereo not drawn) ?
D2 PAM-1: -4; D2 antagonist: -3; D2 PAM-2: -6; D2 ag-1: -1; D2 ag-2: 1

Results for Cc1ccc(S(=O)(=O)N2CCCCC2)cc1NC(=O)CSc1nnc(C2CC2)n1C ?
D2 PAM-1: -2; D2 ag-1: -2

How did COc1cc2[nH]c(=S)nc(NCC3CCCO3)c2cc1OC (stereo not drawn) do in these assays?
D2 PAM-1: -7; D2 antagonist: 32*; D2 PAM-2: 4; D2 ag-1: -1; D2 ag-2: 0; D3 arrestin ag: 1%; D2 ag-3: -6%

Results for CCC(CC)NC(=O)CSc1ccc(S(=O)(=O)N2CCCCC2)cn1 ?
D2 PAM-1: 3; D2 antagonist: -3; D2 PAM-2: 3; D2 ag-1: 0; D2 ag-2: -1

How did CC(=O)Nc1cc(NC(C)=O)c2nc(N)sc2c1 do in these assays?
D2 PAM-1: -15; D2 antagonist: -19; D2 PAM-2: -13; D2 ag-1: 1; D2 ag-2: 22; D3 arrestin ag: 1%; D2 ag-3: 8%

What do the screens show for `COc1ccc(CN2CCN(C(=O)c3ccco3)CC2)cc1OC`?
D2 PAM-1: inconclusive; D2 antagonist: 60*; D2 PAM-2: -23; D2 ag-1: 84*; D2 ag-2: 86*; D3 arrestin ag: inconclusive; D2 ag-3: 16µM*

Results for CSc1ccc(NC(=O)NCCCN2CCN(c3ccccc3F)CC2)cc1 ?
D2 PAM-1: 3; D2 antagonist: 100*; D2 PAM-2: -20; D2 ag-1: inconclusive; D2 ag-2: 69*; D3 arrestin ag: inconclusive; D2 ag-3: inconclusive
